High-throughput results from PubChem BioAssay.
Only some compounds are listed: those with a hit (about 22% of all), similar ones and a draw of the others.
Cycloheximide cs – Cycloheximide Counterscreen for Small Molecule Inhibitors of Shiga Toxin; hit rate 12% among 300,000; cell reporter, cycloheximide protein synthesis inhibition counterscreen; max response, %; in the data active = max response mostly above about 13%, no sharp cut-off; inactive = mostly below about 14%; also: read at 38.3 µM for the half of the compounds with a filed dose; 0% is about no effect
LmPK inh – qHTS Assay for Inhibitors of Leishmania Mexicana Pyruvate Kinase (LmPK); AID 1721, 2009; purified LmPK, Kinase-Glo ATP luminescence, 1 h; Q27686; hit rate 0.37% among 290,000; Potency, µM (series often up to 57.5 µM), inactives show top-dose activity change, negative = inhibition, most hits filed as inhibitors; also: potency is read from the fitted curve at half-maximal effect; % is scaled to controls: 0 for no effect and ±100 for the full control effect
Target sequence (Q27686 whole entry, looked up): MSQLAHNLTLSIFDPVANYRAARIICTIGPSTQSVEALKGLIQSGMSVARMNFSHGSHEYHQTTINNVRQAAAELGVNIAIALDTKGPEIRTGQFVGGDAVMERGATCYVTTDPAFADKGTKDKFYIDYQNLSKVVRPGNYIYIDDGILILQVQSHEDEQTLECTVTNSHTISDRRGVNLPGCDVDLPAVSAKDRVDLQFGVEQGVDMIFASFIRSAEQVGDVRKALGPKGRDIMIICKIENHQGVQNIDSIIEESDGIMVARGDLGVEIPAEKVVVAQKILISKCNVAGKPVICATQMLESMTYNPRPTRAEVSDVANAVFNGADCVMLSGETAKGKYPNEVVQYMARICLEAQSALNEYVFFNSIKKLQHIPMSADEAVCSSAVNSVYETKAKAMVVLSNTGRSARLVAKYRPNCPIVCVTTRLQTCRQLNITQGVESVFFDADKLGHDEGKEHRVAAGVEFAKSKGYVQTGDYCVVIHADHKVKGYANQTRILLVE
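qHTS format; LmPK 0.1 nM; substrates PEP 0.5 mM and ADP 0.1 mM. One-hour room-temperature incubation, then coupled luciferase luminescence; 0.5 nM enzyme wells mark activation.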
Shiga inhibitor – A qHTS for Small Molecule Inhibitors of Shiga Toxin; AID 2315, 2010; hit rate 9.2% among 290,000; inhibition, % at 38.7 µM; Vero cells, Shiga toxin protein synthesis inhibition reporter; in the data active = inhibition mostly above about 28%, no sharp cut-off; inactive = mostly below about 43%; also: 0% is about no effect
Pf growth 48h – Primary qHTS for delayed death inhibitors of the malarial parasite plastid, 48 hour incubation; P. falciparum luciferase growth in erythrocytes, 48 h; Potency, µM (series often up to 28.7 µM), inactives show at the top dose activity change, negative = inhibition, actives largely listed as inhibitors; hit rate 5.9% among 310,000; AID 504832, 2011; also: potency is read from the fitted curve at half-maximal effect; % is scaled to controls: 0 for no effect and ±100 for the full control effect
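Firefly luciferase activity from engineered P. falciparum reports growth; inhibitors lower the luminescent signal. Cultures contained 2% hematocrit erythrocytes at 0.1% final parasitemia.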
Pf growth 96h – Primary qHTS for delayed death inhibitors of the malarial parasite plastid, 96 hour incubation; hit rate 6.9% among 320,000; AID 504834, 2011; P. falciparum luciferase reporter growth, 96 h; Potency, µM (titrated, usually from 28.7 µM), without a hit: at the top dose activity change, negative = inhibition, usual class: inhibitors; also: potency is read from the fitted curve at half-maximal effect; % is scaled to controls: 0 for no effect and ±100 for the full control effect
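Parasite growth measured via integrated firefly luciferase reporter in P. falciparum. Infected erythrocytes at 2% hematocrit, 0.05% parasitemia final were treated 96 hours at 37 C under 5% CO2, and luminescence was read.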
Active calls of the source: *; [ ] = dose if it differs, or a comment. Unless noted, calls follow the shape of the dose curve; as a rule, active = well fitted inhibition curve with a large enough effect; inconclusive = small, poorly fitted or top-dose-only effect, or another doubt; inactive = no such curve, though single readings can be large or run the other way.

Screening COc1ccccc1CCNC(=O)c1ccc(NC(=O)CC2SC(N3CCCCC3)=NC2=O)cc1 (configuration not stated) returned Pf growth 48h 11.7µM* and Pf growth 96h 10.4µM*.
For COc1ccc(/C=N/n2c(C)nc3ccccc3c2=O)cc1OC the results were Cycloheximide cs 15.1, LmPK inh 1.7%, Shiga inhibitor -4.3, Pf growth 48h 30.1% and Pf growth 96h 30.6%.
For CC[N+]1(CC)CC2=Cc3c(ccc4ccccc34)CC2C1 (configuration not stated) the results were Cycloheximide cs 10.6, LmPK inh 3.0%, Shiga inhibitor 16.1 and Pf growth 96h inconclusive.
For COc1ccc(C(=O)N=c2sc3c(C)ccc(OC)c3n2C)cc1 the results were Cycloheximide cs 37.1*, LmPK inh -7.4%, Shiga inhibitor 66.0*, Pf growth 48h 136.8% and Pf growth 96h 152.2%.
COCCNCc1ccccc1[N+](=O)[O-] was read as Pf growth 48h 7.5% and Pf growth 96h 52.8%.
`COc1cc(-c2nnc(SCC(=O)c3cc(C)n(CC4CCCO4)c3C)o2)cc(OC)c1OC` (configuration not stated) gave Cycloheximide cs 64.2*, LmPK inh 0.6%, Shiga inhibitor active, Pf growth 48h 8.28µM* and Pf growth 96h -19.1%[5.75 µM].
Screening Cc1nc2c(-c3ccccc3)cnn2c(N2CCOCC2)c1C returned Cycloheximide cs 47.0*, LmPK inh 5.8%, Shiga inhibitor 97.5*, Pf growth 48h 187.4% and Pf growth 96h 179.8%.
`N#Cc1cn(N2CCCCC2)c(=O)[nH]c1=O` gave Cycloheximide cs -4.0, LmPK inh 1.9%, Shiga inhibitor -8.5 and Pf growth 96h -1.0%.
`O=C(CSc1nc(-c2ccccc2Cl)ns1)NCc1ccco1` gave Cycloheximide cs 1.6, LmPK inh 6.1%, Shiga inhibitor 41.6, Pf growth 48h -12.4% and Pf growth 96h 4.1%.
Screening COc1cc2[nH]c3c(=O)n4c(nc3c2cc1OC)SCCC4 returned Cycloheximide cs 24.8*, LmPK inh -1.4%, Shiga inhibitor 30.8*, Pf growth 48h 101.9% and Pf growth 96h 2.9%.
Screening CC(C)C(=O)NNc1nc2ccccc2s1 returned Cycloheximide cs 37.7*, LmPK inh -7.5%, Shiga inhibitor 51.4*, Pf growth 48h 84.8% and Pf growth 96h 93.7%.
Screening C[C@H](NC(=O)N1CCc2nc(-c3ccccc3)c3c(c2C1)CO[C@@H](C)C3)c1ccccc1 returned LmPK inh -3.7%[11.5 µM].
Screening CC(=O)c1ccc(OCc2cccc(C(F)(F)F)c2)cc1O returned Cycloheximide cs 29.5*, LmPK inh -7.2%, Shiga inhibitor 42.9*, Pf growth 48h 5.0% and Pf growth 96h inconclusive.
Cc1c(N(C)C)nc2ccccc2c1N was read as Cycloheximide cs -4.8, LmPK inh -7.7%, Shiga inhibitor -11.3, Pf growth 48h 7.3% and Pf growth 96h 20.4%.
`Cc1ccc(C2CC(c3cccs3)=NN2S(=O)(=O)c2ccc(C)cc2)cc1` (configuration not stated) gave Cycloheximide cs 12.2, LmPK inh 1.1%, Shiga inhibitor 7.0, Pf growth 48h inconclusive and Pf growth 96h 2.94µM*.
O=C(CN1CCOCC1)Nc1cc(C(F)(F)F)ccc1Cl was read as Cycloheximide cs 12.3, LmPK inh -7.3%, Shiga inhibitor -3.3, Pf growth 48h inconclusive and Pf growth 96h 11.7µM*.
`COc1ccccc1CN(C)C(=O)c1cccc(S(=O)(=O)N2CCCc3ccccc32)c1` gave Pf growth 48h 7.38µM* and Pf growth 96h 9.28µM*.
For O=C(/C=C/c1ccc([N+](=O)[O-])cc1)NCCc1ccccc1 the results were Cycloheximide cs 9.2, LmPK inh 2.2%, Shiga inhibitor 17.8, Pf growth 48h 6.6% and Pf growth 96h -46.2%.
O=C(NCc1nc(-c2ccccc2)no1)c1cccs1 was read as Cycloheximide cs 7.4, LmPK inh 0.2%, Shiga inhibitor 28.6 and Pf growth 48h 3.5%.
Screening CC(=O)c1c(C)[nH]c(C(=O)OCc2ccccc2F)c1C returned Cycloheximide cs 45.7*, LmPK inh 1.8%, Shiga inhibitor 95.3*, Pf growth 48h 222.9% and Pf growth 96h 207.9%.
